Results from PubChem BioAssay (EPA / NIEHS).
Inconclusive results are not listed. Activity calls are given as the source filed them. Rule for the calls: active = hit-call score of the fitted dose curve at least 0.9, where 1 is the maximum; inconclusive = response in the unintended direction; inactive = score below 0.9.

Each compound was assayed on Glyceraldehyde-3-phosphate dehydrogenase (Homo sapiens) (UniProt P04406) (assay: CLD_GAPDH_48hr: CellzDirect (CLD) Gene Expression Assay for Baseline Control (Glyceraldehyde 3-phosphate dehydrogenase) at 48 hours (AID 2283706);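 note: active means higher GAPDH mRNA than DMSO vehicle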).
Glyceraldehyde-3-phosphate dehydrogenase (Homo sapiens), sequence (P04406 whole entry, looked up): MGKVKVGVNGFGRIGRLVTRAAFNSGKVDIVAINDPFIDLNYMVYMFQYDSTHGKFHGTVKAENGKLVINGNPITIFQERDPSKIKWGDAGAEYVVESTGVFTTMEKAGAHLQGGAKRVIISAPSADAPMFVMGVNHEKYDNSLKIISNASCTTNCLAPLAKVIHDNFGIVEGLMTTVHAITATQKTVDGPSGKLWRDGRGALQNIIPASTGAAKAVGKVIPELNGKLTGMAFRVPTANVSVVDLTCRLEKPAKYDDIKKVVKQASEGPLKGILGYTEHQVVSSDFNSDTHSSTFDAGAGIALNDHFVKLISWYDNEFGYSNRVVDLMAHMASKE
Method: CLD_48hr is a cell-based, multiplexed-readout assay that uses hepatocyte, a human liver primary cell, with measurements taken at 48 hours after chemical dosing in a 96-well plate.CLD_GAPDH_48hr is one of 16 assay component(s) measured or calculated from the CLD_48hr assay. It is designed to make measurements of mRNA induction, a form of inducible reporter, as detected with chemiluminescence signals by Quantitative Nuclease Protection Assay (qNPA) technology.Data from the assay component CLD_GAPDH_48hr was analyzed at the endpoint, CLD_GAPDH_48hr, in the positive analysis fitting direction relative to DMSO as the negative control and baseline of activity. Using a type of inducible reporter, gain-of-signal activity can be used to understand changes in the reporter gene as they relate to the gene GAPDH. Furthermore, this assay endpoint can be referred to as a secondary readout, because this assay has produced multiple assay endpoints where this one serves a background control function. To generalize the intended target to other relatable targets, this assay endpoint is annotated to the background measurement intended target family, where subfamily is baseline control.
Human hepatocyte cultures were treated daily for two consecutive days with fresh dosing solutions containing appropriate concentrations of the 320 ToxCast chemicals (chemical identities were blinded to CellzDirect and other ToxCast collaborators), vehicle control (0.2% DMSO), and positive control inducers as summarized in Table 1. Due to the large number of treatment groups and chemicals examined, the ToxCast chemicals were divided into two groups (spanning two independent cultures of hepatocytes from separate donor preparations (Hu778: ToxCast plates 1 and 2; Hu776: ToxCast plates 3 and 4). Each preparation of human hepatocyte cultures was treated with respective vehicle control, medium only control, set of six positive controls/reference chemicals for the five hepatic receptor pathways, and a subset of eight of the ToxCast chemicals (indoxacarb, pyrithiobac-sodium, norflurazon, cyhalofop-butyl, methomyl, thiram, acetochlor, and propiconazole). These replicate data, coupled with internal replicates designed within the blinded ToxCast chemical library, provided additional data to evaluate interindividual differences between hepatocyte preparations and their potential impact on chemical profiles.Cell morphology and integrity were evaluated using phase-contrast microscopy as an indicator of hepatocyte cell health (Tyson & Green, 1987). Cultures for each treatment group (i.e., media, vehicle [0.2% DMSO], positive control inducers [multiple concentrations], and the ToxCast chemicals [multiple concentrations]) were observed and cell morphology was assessed relative to vehicle control cultures at each harvest time point (0, 6, 24, or 48 h). […] Images were evaluated at the conclusion of the study to assess changes in cell integrity and account for the effects of chemical exposure on uncharacteristic changes in concentration-dependent gene expression profiles. The results from these determinations of apparent cytotoxicity were annotated (yes/no) alongside the corresponding qNPA data for reference.At the conclusion of each treatment period, hepatocyte cultures (96-well) were washed with 1 volume of HBSS, lysed by addition of 25 ul ArrayPlate lysis buffer (HTG, Tucson, AZ), and 70 ul/well of Denaturation Oil, denatured by incubation at 95C for 10 min, and frozen at approximately -70C until analysis by nuclease protection assay (qNPA) (Roberts et al., 2007). For qNPA analysis, cell lysates were thawed at 50C for approximately 30 min, qNPA probes were added, and samples were incubated at 95C for 10 min to begin the detection process by denaturing the target RNA, dissociating the duplexes and secondary structure hybridization. At the conclusion of the hybridization period, S1 nuclease reagent was added to each sample to digest all nonprotected nucleotides at 50C for 60-90 min. […]
`CC(Oc1ccc(Cl)cc1Cl)C(=O)O` (configuration not stated) was tested, and the outcome was “inactive”. `Cc1ccc(-c2c(Cl)nc(C#N)n2S(=O)(=O)N(C)C)cc1` was tested, and the outcome was “inactive”. With `CC(C)(C)c1ccc(CSc2cnn(C(C)(C)C)c(=O)c2Cl)cc1` the outcome was “inactive”. In the case of `CCCCNC(=O)OCC#CI`, the outcome is reported as “inactive”. `CC1COC(Cn2cncn2)(c2ccc(Oc3ccc(Cl)cc3)cc2Cl)O1` (configuration not stated) was tested, and the outcome was “inactive”. In the case of `N#Cc1nn(-c2c(Cl)cc(C(F)(F)F)cc2Cl)c(N)c1S(=O)C(F)(F)F` (configuration not stated), the outcome is reported as “inactive”. With `O=C(O)COc1nc(Cl)c(Cl)cc1Cl` the outcome was “inactive”. With `CCON=C(CC)C1=C(O)CC(c2c(C)cc(C)cc2C)CC1=O` (configuration not stated) the outcome was “inactive”. `CN(C)C(=S)SSC(=S)N(C)C` was tested, and the outcome was “inactive”. With `COC(=O)C(C)Oc1ccc(Oc2ccc(Cl)cc2Cl)cc1` (configuration not stated) the outcome was “inactive”. With `CCCCC(CC)COC(=O)c1ccccc1C(=O)OCC(CC)CCCC` (configuration not stated) the outcome was “inactive”. In the case of `COc1nc(C)nc(NC(=O)NS(=O)(=O)c2ccccc2Cl)n1`, the outcome is reported as “inactive”. With `CCNc1nc(Cl)nc(NCC)n1` the outcome was “inactive”. `CCOC(=O)CC(SP(=S)(OC)OC)C(=O)OCC` (configuration not stated) was tested, and the outcome was “inactive”. For `CNC(=O)ON=CC(C)(C)SC`, the outcome was “inactive”. With `CNC(=S)S` the outcome was “inactive”. In the case of `CCNc1nc(Cl)nc(NC(C)C)n1`, the outcome is reported as “inactive”. In the case of `COP(=S)(OC)Oc1nc(Cl)c(Cl)cc1Cl`, the outcome is reported as “inactive”. In the case of `CCCCOC(=O)c1ccccc1C(=O)OCCCC`, the outcome is reported as “inactive”. In the case of `C=CC1(C)OC(=O)N(c2cc(Cl)cc(Cl)c2)C1=O` (configuration not stated), the outcome is reported as “inactive”. With `CCCCNC(=O)n1c(NC(=O)OC)nc2ccccc21` the outcome was “inactive”. For `N#Cc1cc(Br)c(O)c(Br)c1`, the outcome was “inactive”.
